This is part of a sample that, as a whole, favours compounds with a hit. Of some 83,000 tested, about 20% had one in any assay.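 Results are percent growth after 48 hours of single-concentration exposure. 100 means growth as in untreated cells, lower positive values show inhibition; negative values down to -100 show cell death.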 A number with no mark means an inactive call. The source made the active and inactive calls. The calls were made as follows: active = growth percent below 10; inactive = the rest.

Some test systems named below: SK-MEL-2 melanoma; EKVX NSCLC; SN12C renal; UO-31 renal; TK-10 renal; ACHN renal; CAKI-1 renal; CCRF-CEM leukemia; MOLT-4 leukemia; OVCAR-8 ovarian; OVCAR-5 ovarian; OVCAR-4 ovarian; IGROV1 ovarian; OVCAR-3 ovarian; HS 578T breast; NCI/ADR-RES ovarian; RPMI-8226 leukemia; SK-OV-3 ovarian; SR leukemia.
Experiment in all cases: NCI-60 one-dose screen, 48 h (100 = growth as untreated, 0 = no growth, -100 = all killed)
Holding throughout (conditions): 10 µM unless noted

Regarding `NS(=O)(=O)Oc1ccc(NC(=O)C23CC4CC(CC(C4)C2)C3)cc1Cl`, the growth is 99.9% in the assay on SK-MEL-2 melanoma; 93% in the assay on EKVX NSCLC; 90.6% with SN12C renal; 63.4% in the assay with UO-31 renal; 100% with TK-10 renal; 96.1% in the assay with ACHN renal. Further, the growth is 89% in the assay with CAKI-1 renal; 73.6% in the assay on CCRF-CEM leukemia; 82.3% in the assay with MOLT-4 leukemia; 98.4% in the assay with OVCAR-8 ovarian; 101% in the assay on OVCAR-5 ovarian; 83.9% with OVCAR-4 ovarian. Moreover, the growth in the assay with IGROV1 ovarian is 95.9%; in the assay on OVCAR-3 ovarian, 103%; with HS 578T breast it was 95.5%; with NCI/ADR-RES ovarian, 93.6%.
On to `CC(C)(C)CC(C)(C)Nc1c(-c2ccc(-c3ccccc3)cc2)nc2cnccn12`, for which the growth with SK-MEL-2 melanoma is 72.2%; in the assay with EKVX NSCLC it was 92.7%; with SN12C renal, 98.7%; in the assay on UO-31 renal, 68.8%; in the assay with TK-10 renal, 86.6%; with ACHN renal, 100%. Also, the growth was 76.1% in the assay on CAKI-1 renal; 72.9% with CCRF-CEM leukemia; 62.5% in the assay on MOLT-4 leukemia; 68.7% in the assay with RPMI-8226 leukemia; 70.2% in the assay on OVCAR-8 ovarian; 88.1% in the assay with OVCAR-5 ovarian. The growth in the assay on OVCAR-4 ovarian is -26.5% (active); in the assay on SK-OV-3 ovarian, 76.3%; in the assay on IGROV1 ovarian it was 66%; with OVCAR-3 ovarian, 90.2%; with HS 578T breast, 95.5%; in the assay with NCI/ADR-RES ovarian, 97.7%.
With `COC(=O)[C@]12CC[C@@H](C)[C@H](C)[C@@H]1C1=CC[C@@H]3[C@@]4(C)C(C=O)=C[C@@](C)(CO)C4=CC[C@@]3(C)[C@]1(C)CC2`, the growth in the assay on SK-MEL-2 melanoma was 52.4%; in the assay on EKVX NSCLC, 34.4%; with SN12C renal, 37.6%; in the assay on UO-31 renal it was 27.8%; in the assay with TK-10 renal it was 54.4%; in the assay on ACHN renal it was 17.1%. Also, the growth in the assay with CAKI-1 renal is 42.8%; in the assay on CCRF-CEM leukemia it was 18.7%; with MOLT-4 leukemia it was 8.61% (active); in the assay on RPMI-8226 leukemia, 12.8%; in the assay on OVCAR-8 ovarian, 32.2%; in the assay with OVCAR-5 ovarian, 62.9%. For the same molecule, the growth in the assay on OVCAR-4 ovarian was 31.7%; in the assay with SK-OV-3 ovarian it was 76.3%; with IGROV1 ovarian, 45.4%; in the assay with OVCAR-3 ovarian, 24.3%; in the assay on HS 578T breast it was 47.5%; with NCI/ADR-RES ovarian it was 31.9%.
As for `c1ccc2c(c1)nc(-n1ccnc1)c1nc3ccccc3n12`, the growth in the assay on SK-MEL-2 melanoma is 88.7%; in the assay with EKVX NSCLC it was 74.1%; in the assay with SN12C renal, 52.6%; in the assay with UO-31 renal, 46.1%; in the assay with TK-10 renal it was 72.4%; in the assay on ACHN renal, 32.3%. Also, the growth in the assay with CAKI-1 renal is 56%; in the assay with CCRF-CEM leukemia, 78%; in the assay with MOLT-4 leukemia it was 74.9%; with RPMI-8226 leukemia, 77.9%; in the assay on OVCAR-8 ovarian, 30.4%; in the assay on OVCAR-5 ovarian it was 82.4%. Also, the growth in the assay on SK-OV-3 ovarian is 21.5%; in the assay with IGROV1 ovarian it was 52.5%; in the assay on OVCAR-3 ovarian, 78.1%; in the assay with HS 578T breast, 70.3%; with NCI/ADR-RES ovarian it was 49.2%.
Take `O=C(C[C@@]1(O)C(=O)Nc2c(Cl)ccc(Cl)c21)c1ccc(C2CC2)cc1`: the growth is 43.1% with SK-MEL-2 melanoma; 46.5% in the assay on EKVX NSCLC; 32.2% in the assay with SN12C renal; 37.9% in the assay with UO-31 renal; 70.4% in the assay with TK-10 renal; 39.6% in the assay on ACHN renal. Further, the growth was 34.4% with CAKI-1 renal; 15.9% in the assay on CCRF-CEM leukemia; 18.9% with MOLT-4 leukemia; 23.4% with RPMI-8226 leukemia; 29.7% with OVCAR-8 ovarian; 33.4% in the assay on OVCAR-5 ovarian. The growth with OVCAR-4 ovarian was 54.3%; in the assay with SK-OV-3 ovarian, 38.6%; with IGROV1 ovarian, 22.9%; with OVCAR-3 ovarian it was -11.9% (active); in the assay on HS 578T breast, 7.19% (active); with NCI/ADR-RES ovarian, 5.4% (active).
For the molecule `COc1cc(/C=C/C(=O)c2ccc(Nc3nc(Nc4ccccc4)nc(Nc4ccc(Cl)cc4)n3)cc2)cc(OC)c1OC`, the growth with SK-MEL-2 melanoma is 82%; in the assay with EKVX NSCLC it was 52.8%; with SN12C renal it was 69%; in the assay on UO-31 renal, 50.6%; in the assay on TK-10 renal, 74.7%; with ACHN renal it was 66.1%. Also, the growth was 66.4% with CAKI-1 renal; 18.5% in the assay with CCRF-CEM leukemia; 25.5% with MOLT-4 leukemia; -4.87% (active) with RPMI-8226 leukemia; 41.1% in the assay on OVCAR-8 ovarian; 55.1% in the assay with OVCAR-5 ovarian. Besides, the growth in the assay with OVCAR-4 ovarian is 61%; in the assay with SK-OV-3 ovarian, 79.5%; in the assay with IGROV1 ovarian, 54.8%; in the assay with OVCAR-3 ovarian, 48%; in the assay on NCI/ADR-RES ovarian, 21.8%.
Take `Cc1ccc(O)c(C(=O)c2ccccc2Cl)c1`: the growth was 112% in the assay on SK-MEL-2 melanoma; 87.7% in the assay on EKVX NSCLC; 103% in the assay with SN12C renal; 79.7% in the assay with UO-31 renal; 98.4% with TK-10 renal; 94.8% in the assay with ACHN renal. In addition, the growth in the assay with CAKI-1 renal is 84.2%; with CCRF-CEM leukemia it was 115%; in the assay on MOLT-4 leukemia, 94.8%; in the assay with RPMI-8226 leukemia it was 112%; with OVCAR-8 ovarian it was 97.6%; with OVCAR-5 ovarian it was 85%. Further, the growth in the assay on OVCAR-4 ovarian was 91.9%; with SK-OV-3 ovarian, 112%; in the assay with IGROV1 ovarian, 102%; with OVCAR-3 ovarian, 118%; in the assay with NCI/ADR-RES ovarian, 89%.
Consider `N=C(N)c1ccc(-c2ccc(-c3ccc(Cl)c(Cl)c3)o2)nc1`, for which the growth was 108% with SK-MEL-2 melanoma; 97.3% in the assay on EKVX NSCLC; -72.8% (active) in the assay on SN12C renal; -92% (active) with UO-31 renal; 116% in the assay on TK-10 renal; -86.9% (active) in the assay with ACHN renal. The growth in the assay with CAKI-1 renal is 87.1%; in the assay on MOLT-4 leukemia, 9.85% (active); in the assay with SR leukemia, 1.79% (active); in the assay with OVCAR-5 ovarian it was 39%; in the assay on OVCAR-4 ovarian, -68.4% (active); with IGROV1 ovarian, 22.3%. For the same molecule, the growth in the assay with OVCAR-3 ovarian is -80.8% (active); in the assay with HS 578T breast it was 94.8%; in the assay with NCI/ADR-RES ovarian, 32.2%.
With `CCn1c(Sc2nnc(NC(C)=O)s2)nc2c1c(=O)n(C)c(=O)n2C`, the growth in the assay on SK-MEL-2 melanoma is 103%; in the assay on EKVX NSCLC, 88.3%; in the assay with SN12C renal it was 94%; in the assay on UO-31 renal, 83.5%; in the assay on TK-10 renal, 103%; with ACHN renal it was 95.5%. Further, the growth was 93.7% in the assay with CAKI-1 renal; 112% with CCRF-CEM leukemia; 98.1% with SR leukemia; 118% in the assay with RPMI-8226 leukemia; 99.7% in the assay on OVCAR-8 ovarian; 90.3% with OVCAR-5 ovarian. Also, the figures for the growth with IGROV1 ovarian, with OVCAR-3 ovarian and in the assay with NCI/ADR-RES ovarian were 98.2%, 93.1% and 89.5%, respectively.

The record behind these values is PubChem BioAssay (NCI).
